Hit rate of the full screen: of about 310,000 compounds, about 14,000 (4.5%) showed an effect of 50% or more. Effects have a minus sign here. For the sample, strong results were picked, then their nearest neighbours and some compounds at random.
biological target: human ether-à-go-go-related gene (hERG) potassium channel (human, UniProt Q12809); test: primary screen, population patch clamp on CHO cells stably expressing hERG; higher = less effect of the substance
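Note: peak tail current of the secondary pulse compared with the same well before compound.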

Sequence of human ether-à-go-go-related gene (hERG) potassium channel (Q12809 whole entry, looked up): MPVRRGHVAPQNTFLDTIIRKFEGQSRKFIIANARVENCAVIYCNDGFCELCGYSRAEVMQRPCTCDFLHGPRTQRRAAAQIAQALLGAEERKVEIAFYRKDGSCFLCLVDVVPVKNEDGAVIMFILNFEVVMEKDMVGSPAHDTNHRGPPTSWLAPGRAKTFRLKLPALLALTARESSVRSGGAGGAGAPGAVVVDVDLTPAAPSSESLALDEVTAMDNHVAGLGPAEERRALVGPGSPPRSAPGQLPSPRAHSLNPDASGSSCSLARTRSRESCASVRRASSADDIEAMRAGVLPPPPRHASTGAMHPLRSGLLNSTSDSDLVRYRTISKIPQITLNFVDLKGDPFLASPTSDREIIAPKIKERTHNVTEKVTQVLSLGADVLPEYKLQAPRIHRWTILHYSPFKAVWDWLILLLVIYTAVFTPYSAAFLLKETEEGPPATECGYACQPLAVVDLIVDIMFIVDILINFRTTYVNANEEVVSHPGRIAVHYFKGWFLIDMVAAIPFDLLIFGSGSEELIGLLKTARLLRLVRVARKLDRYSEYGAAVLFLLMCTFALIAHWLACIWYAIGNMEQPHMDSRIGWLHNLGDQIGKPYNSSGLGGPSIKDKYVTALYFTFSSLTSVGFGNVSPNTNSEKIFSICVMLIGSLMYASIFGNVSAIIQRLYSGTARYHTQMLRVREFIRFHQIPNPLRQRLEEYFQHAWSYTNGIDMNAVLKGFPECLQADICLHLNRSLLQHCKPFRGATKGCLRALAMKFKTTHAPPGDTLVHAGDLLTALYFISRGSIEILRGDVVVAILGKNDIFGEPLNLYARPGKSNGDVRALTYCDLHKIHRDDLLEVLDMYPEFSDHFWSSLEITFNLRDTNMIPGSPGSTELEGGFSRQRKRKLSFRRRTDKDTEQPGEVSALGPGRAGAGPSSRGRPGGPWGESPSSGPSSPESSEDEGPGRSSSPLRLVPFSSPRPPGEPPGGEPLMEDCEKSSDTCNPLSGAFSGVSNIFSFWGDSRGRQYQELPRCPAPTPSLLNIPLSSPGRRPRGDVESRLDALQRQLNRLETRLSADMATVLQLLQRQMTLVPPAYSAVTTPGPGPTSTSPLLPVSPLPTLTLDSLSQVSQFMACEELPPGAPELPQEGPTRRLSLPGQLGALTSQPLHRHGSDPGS

Compared with O=C(Cc1ccccc1)N/N=C/c1cccnc1, CCC(Cc1ccccc1)NC(=O)CCc1ccccc1 (centres unmarked) is lower in “hERG current change (%, negative = inhibition) at 10uM” value: 20.3% for the first, 13.5% for the second.

First: O=C(Cn1nc(-c2ccccc2)ccc1=O)Nc1ccc(N2CCN(C(=O)c3cccs3)CC2)cc1
Second: CN1CCN(C(=O)c2ccccc2-c2nc(-c3ccccc3)no2)CC1
The “hERG current change (%, negative = inhibition) at 10uM” value of the first is higher: -18.5% for the first, -25.5% for the second.

First: Cc1ccc(C(=O)N2CCCC2)cc1S(=O)(=O)N1CCOCC1
Second: CCN1CCN(c2ccc(S(=O)(=O)N3CCOCC3)cc2NC(=O)/C=C/c2ccc(C)cc2)CC1
The “hERG current change (%, negative = inhibition) at 10uM” value of the first is higher: 1.43% for the first, -46% for the second.

Going from O=C(C1Cc2ccccc2CN1S(=O)(=O)c1ccc(F)cc1)N1CCCCC1 (centres unmarked) to O=C(C1Cc2ccccc2CN1S(=O)(=O)c1ccc(F)cc1)N1CCOCC1 (centres unmarked), the “hERG current change (%, negative = inhibition) at 10uM” value falls from -13.2% to -18%.

Compared with COc1ccc(S(=O)(=O)N2Cc3ccccc3CC2C(=O)N2CCOCC2)cc1OC (centres unmarked), COc1ccc(S(=O)(=O)N2Cc3ccccc3CC2C(=O)N2CCOCC2)cc1 (centres unmarked) is lower in “hERG current change (%, negative = inhibition) at 10uM” value: -18.7% for the first, -59.2% for the second.

First: O=C(c1ccco1)N1CCN(C(=O)C2Cc3ccccc3CN2S(=O)(=O)c2ccc(F)cc2)CC1 (centres unmarked)
Second: COc1ccc(S(=O)(=O)N2Cc3ccccc3CC2C(=O)O)cc1 (centres unmarked)
The “hERG current change (%, negative = inhibition) at 10uM” value of the first is lower: -70.6% for the first, -13.1% for the second.

Going from O=C(NCCNc1nccc(C(F)(F)F)n1)c1cccc(C(F)(F)F)c1 to CC1Sc2ccc(C(=O)NCc3cccc(C(F)(F)F)c3)cc2NC1=O (centres unmarked), the “hERG current change (%, negative = inhibition) at 10uM” value rises from -8.47% to -4.86%.

First: CCOC(=O)c1c(C)nc(C)c(C(=O)OCC)c1-c1ccc(Br)cc1
Second: CC(C)Cn1c(N)c(C(=O)COC(=O)c2ccc(O)cc2)c(=O)n(C)c1=O
The “hERG current change (%, negative = inhibition) at 10uM” value of the first is lower: -29.7% for the first, -10.6% for the second.

First: Cc1ccccc1Nc1ncnc2c1cnn2Cc1ccccc1
Second: CCOc1ccccc1N(CC)C(=O)Cn1ncc2c(=O)oc3ccccc3c21
The “hERG current change (%, negative = inhibition) at 10uM” value of the first is higher: -10.8% for the first, -26.1% for the second.

First: Cc1c(NC(=O)C(C)OC(=O)CC2CC3CCC2C3)c(=O)n(-c2ccccc2)n1C (centres unmarked)
Second: COC1CCCCC1NCCc1ccccc1.O=C(O)C(=O)O (centres unmarked)
The “hERG current change (%, negative = inhibition) at 10uM” value of the first is lower: -9.36% for the first, -0.725% for the second.

Compared with Cc1ccc(/C=N/Nc2ncnc3nc[nH]c23)cc1, C=CCn1cnc2scc(-c3ccc(C)cc3)c2c1=O is higher in “hERG current change (%, negative = inhibition) at 10uM” value: -18.6% for the first, -10.4% for the second.

Compared with Nc1cccc(C(=O)Nc2ccco2)c1, CCC(CC)C(=O)Nc1cccc(C(=O)Nc2ccc(S(N)(=O)=O)cc2)c1 is higher in “hERG current change (%, negative = inhibition) at 10uM” value: -2.33% for the first, 10.8% for the second.

Going from O=C(O)CN1C(=O)/C(=C2\SC(=S)N(C(Cc3ccccc3)C(=O)O)C2=O)c2ccccc21 (centres unmarked) to N#CC1(c2ccccc2)CCC(NCCc2ccccc2)CC1.O=C(O)C(=O)O (centres unmarked), the “hERG current change (%, negative = inhibition) at 10uM” value falls from 2.15% to -69.5%.

First: CC(C)(C)CC(=O)Nc1nnc(SCC(=O)NC2CCCCC2)s1
Second: O=C(O)C(=O)O.c1ccc(CCNC2CCCCCC2)cc1
The “hERG current change (%, negative = inhibition) at 10uM” value of the first is lower: -36.5% for the first, -4.67% for the second.

Compared with O=C(N1CCOCC1)N1CCN(S(=O)(=O)N2CCOCC2)CC1, CCN1CCN(c2ccc(S(=O)(=O)N3CCOCC3)cc2NC(=O)/C=C/c2ccc([N+](=O)[O-])cc2)CC1 is lower in “hERG current change (%, negative = inhibition) at 10uM” value: 11.3% for the first, -71.8% for the second.

Compared with C=CCn1c(SCC(=O)Nc2cccc3ccccc23)nc(O)c(CC)c1=O, CC(=O)N(C)C1(c2nnnn2CCOC(=O)Nc2cccc3ccccc23)CCCC1 is lower in “hERG current change (%, negative = inhibition) at 10uM” value: 3.7% for the first, 0.969% for the second.

Going from COc1ccc(NC(=O)CC2C(=O)N(c3cccc(OC)c3)C(=O)N2C2CCCCC2)cc1 (centres unmarked) to COc1ccc(OCC(=O)Nc2ccc3c(c2)nc(CCN2CCOCC2)n3C)cc1, the “hERG current change (%, negative = inhibition) at 10uM” value falls from 13.4% to -41%.

First: CCN(CC)Cc1c(C(=O)N/N=C/c2c(Cl)cccc2Cl)nnn1-c1nonc1N
Second: COCCNC(=O)c1ccccc1-c1nc(-c2ccccc2Cl)no1
The “hERG current change (%, negative = inhibition) at 10uM” value of the first is higher: 11.8% for the first, -9.09% for the second.

Compared with COc1ccc(Cn2c(=O)n(Cc3ccco3)c(=N)c3c4c(sc32)COC(C)(C)C4)cc1, CCCCOc1[nH]c2nc(-c3ccco3)n(Cc3ccco3)c(=N)c2c1C#N is lower in “hERG current change (%, negative = inhibition) at 10uM” value: -15.9% for the first, -69.1% for the second.

Compared with c1coc(Cn2c(-c3ccco3)nc3ccccc32)c1, NC(=O)c1ccccc1-c1nc(-c2ccccc2)no1 is lower in “hERG current change (%, negative = inhibition) at 10uM” value: -10% for the first, -76.5% for the second.

First: CCNC(=O)COc1ccc(/C=C2\COc3ccccc3C2=O)cc1OC
Second: COc1ccc(/C=C2\COc3ccccc3C2=O)cc1OC
The “hERG current change (%, negative = inhibition) at 10uM” value of the first is lower: -71.8% for the first, -17.1% for the second.

First: CCOc1cc(/C=C2\COc3ccccc3C2=O)ccc1OCC(=O)N(C)C
Second: CCCN(C(=O)Cn1ncc2c(=O)oc3ccccc3c21)c1cccc(C)c1
The “hERG current change (%, negative = inhibition) at 10uM” value of the first is higher: -10.3% for the first, -54.3% for the second.

Compared with COc1ccc(N2C(=S)N(C(=O)c3ccccc3)C(=Nc3ccccc3)C2=Nc2ccccc2)cc1, c1ccc(-c2noc(-c3ccccc3-c3ccccc3)n2)cc1 is higher in “hERG current change (%, negative = inhibition) at 10uM” value: -3.16% for the first, 5.26% for the second.

Going from O=C(c1ccccc1-c1nc(-c2ccc(Cl)cc2)no1)N1CCCC1 to Cc1ccc(-c2noc(-c3ccccc3C(=O)N3CCCC3)n2)cc1, the “hERG current change (%, negative = inhibition) at 10uM” value falls from 0.639% to -32.3%.

First: Cc1ccc(-c2noc(-c3ccccc3C(=O)N3CCN(C)CC3)n2)cc1
Second: CN1CCN(C(=O)c2ccccc2-c2nc(-c3ccc(Cl)cc3)no2)CC1
The “hERG current change (%, negative = inhibition) at 10uM” value of the first is higher: -51.2% for the first, -65.6% for the second.

First: Cc1ccc(-c2noc(-c3ccccc3C(=O)N3CCOCC3)n2)cc1
Second: O=C(c1ccccc1-c1nc(-c2ccccc2)no1)N1CCCC1
The “hERG current change (%, negative = inhibition) at 10uM” value of the first is lower: -12.2% for the first, -4.86% for the second.

First: Cc1cccc(NC(=O)CSCC(=O)N=c2sccn2C)c1
Second: COc1ccc(CCCC(=O)N/N=C\c2cccs2)cc1
The “hERG current change (%, negative = inhibition) at 10uM” value of the first is lower: -20.2% for the first, 27.2% for the second.

First: CC(C)n1c(O)c(N=NC(=O)CNC(=O)Cc2ccc(Cl)cc2)c2ccccc21
Second: CC(C)Cn1c(N)c(C(=O)COC(=O)c2ccc(Cl)cc2)c(=O)n(C)c1=O
The “hERG current change (%, negative = inhibition) at 10uM” value of the first is lower: -39.1% for the first, -37.4% for the second.

Going from CC(C)c1cc(-c2cc(-c3ccccc3)on2)nc(NC2CCCC2)n1 to Cn1c(CN2CCOCC2)nc2cc(NC(=O)COc3ccccc3)ccc21, the “hERG current change (%, negative = inhibition) at 10uM” value falls from 6.4% to -0.505%.

First: COc1ccc(CN(C)CC(=O)Nc2ccc(Cl)cc2F)c(OC)c1.O=C(O)C(=O)O
Second: COc1ccc2[nH]c(=O)c(CN(C(C)=O)c3ccc(C)cc3C)cc2c1
The “hERG current change (%, negative = inhibition) at 10uM” value of the first is lower: -16.1% for the first, 1.02% for the second.

First: Cl.Nc1ncnc2sc3c(c12)CCNC3
Second: CSc1nc(N)c(C(=O)Nc2ccc([N+](=O)[O-])cc2)s1
The “hERG current change (%, negative = inhibition) at 10uM” value of the first is higher: 25.4% for the first, -12.3% for the second.

First: O=C(COn1nnc2ccc(S(=O)(=O)N3CCOCC3)cc21)NCCc1ccccc1
Second: Cn1c(CCN2CCOCC2)nc2cc(NC(=O)COc3ccccc3)ccc21
The “hERG current change (%, negative = inhibition) at 10uM” value of the first is higher: -8.87% for the first, -15.1% for the second.

Going from COc1ccc(CNC(=O)C2CCCN(S(=O)(=O)c3ccc4c(c3)CCCN4C(C)=O)C2)cc1 (centres unmarked) to COc1ccc(/C=C/C(=O)Nc2cc(S(=O)(=O)N3CCCCC3)ccc2N2CCCCC2)cc1OC, the “hERG current change (%, negative = inhibition) at 10uM” value falls from 4.76% to 4.11%.

Going from CC(C)Cn1c(N)c(C(=O)COC(=O)c2c(O)c(Cl)cc(Cl)c2Cl)c(=O)n(C)c1=O to CC(C)Cn1c(N)c(C(=O)COC(=O)c2cnc(Cl)c(Cl)c2)c(=O)n(C)c1=O, the “hERG current change (%, negative = inhibition) at 10uM” value rises from -79.8% to -71.1%.

Compared with CC(C)Cn1c(N)c(C(=O)COC(=O)c2cc(F)cc(F)c2)c(=O)n(C)c1=O, CC(C)Cn1c(N)c(C(=O)COC(=O)c2cccc(Cl)c2)c(=O)n(C)c1=O is higher in “hERG current change (%, negative = inhibition) at 10uM” value: -42.1% for the first, -6.08% for the second.

Going from Cc1ccc(OCC(=O)Nc2ccc3c(c2)nc(CCN2CCOCC2)n3C)cc1 to Cn1c(CCN2CCOCC2)nc2cc(NC(=O)COc3ccc(Cl)cc3)ccc21, the “hERG current change (%, negative = inhibition) at 10uM” value falls from -51.3% to -55.4%.

Compared with CC(=O)Nc1ccc2c(c1)nc(CCN1CCOCC1)n2C, Cc1ccc2oc(=O)c3cnn(CC(=O)N(CCCN4CCOCC4)Cc4ccco4)c3c2c1 is lower in “hERG current change (%, negative = inhibition) at 10uM” value: 10.4% for the first, -57.5% for the second.

Compared with CC(=O)Nc1ccccc1NC(=O)C/C(C)=N/NC(=O)C(=O)N1CCCCC1, CCN1CCN(c2ccc(S(=O)(=O)N3CCCCC3)cc2NC(=O)/C=C/c2ccc([N+](=O)[O-])cc2)CC1 is lower in “hERG current change (%, negative = inhibition) at 10uM” value: -13.3% for the first, -70.8% for the second.

Compared with O=C(N/N=C\c1cccc(F)c1)c1ccc(-c2ccccc2)cc1, O=C(NC(=S)Nc1ccc2ncccc2c1)c1ccccc1 is lower in “hERG current change (%, negative = inhibition) at 10uM” value: 27% for the first, 2.36% for the second.

Going from CCN1CCN(c2ccc(S(=O)(=O)N3CCOCC3)cc2NC(=O)/C=C/c2ccc(OC)c(OC)c2)CC1 to CCN1CCN(c2ccc(S(=O)(=O)N3CCCCC3)cc2NC(=O)/C=C/c2ccc(F)cc2)CC1, the “hERG current change (%, negative = inhibition) at 10uM” value falls from 10.4% to -48.1%.

Going from CCOC(=O)Cn1ncc2c(=O)oc3ccccc3c21 to CCCCN(Cc1ccco1)C(=O)Cn1ncc2c(=O)oc3ccc(C)cc3c21, the “hERG current change (%, negative = inhibition) at 10uM” value rises from -0.743% to 13.2%.

With COCCCN(Cc1ccco1)C(=O)Cn1ncc2c(=O)oc3ccc(C)cc3c21 the “hERG current change (%, negative = inhibition) at 10uM” value was -49.6%.

Reference: article PMC4336329 (PLoS ONE, 2015)
